# Compound activity as filed in PubChem BioAssay.
# An excerpt weighted towards active compounds, which were near 3.3% of everything screened.
# PfM18AAP inh = PfM18AAP inhibitors, malaria aminopeptidase, primary screen, biochemical, QFRET, recombinant enzyme; M18 aspartyl aminopeptidase (Plasmodium falciparum 3D7); H-Glu-NHMec fluorogenic cleavage; inhibition, % at 7.35 µM; hit rate 1.2% among 290,000; AID 1822, 2009;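 active means inhibition above the campaign mean inhibition over all tested compounds plus 3 SD, cut at about 28% in these data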;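 further: 0% = plate median of test compound wells and 100% = 2 mM ZnCl2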
# PRMT1 inh = PRMT1 methyltransferase inhibitors, primary screen, biochemical, fluorescence polarization; hit rate 1.3% among 370,000; recombinant PRMT1, activity-based probe fluorescence polarization; inhibition, % at 2.79 µM; AID 652257, 2013;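 active means inhibition above about 21% made by adding two undisclosed values, limit read from the data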
# UHRF1 MBD2 ctr = UHRF1 methylated DNA binding inhibitors, primary screen, counter-screen for MBD2 inhibitor project, biochemical, TR-FRET, human UHRF1, single concentration; E3 ubiquitin-protein ligase UHRF1 (Homo sapiens), Q96T88; UHRF1 binding to methylated oligo; inhibition, % at 4.4 µM; hit rate 0.75% among 370,000; AID 687016, 2013; in the data active means inhibition above about 21%;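 further: UHRF1 SRA domain binding a hemimethylated CpG hairpin DNA probe; 0% = median of test compound wells and 100% = reference inhibitor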
# Target sequence (Q96T88 whole entry, looked up, the tested form may be a part): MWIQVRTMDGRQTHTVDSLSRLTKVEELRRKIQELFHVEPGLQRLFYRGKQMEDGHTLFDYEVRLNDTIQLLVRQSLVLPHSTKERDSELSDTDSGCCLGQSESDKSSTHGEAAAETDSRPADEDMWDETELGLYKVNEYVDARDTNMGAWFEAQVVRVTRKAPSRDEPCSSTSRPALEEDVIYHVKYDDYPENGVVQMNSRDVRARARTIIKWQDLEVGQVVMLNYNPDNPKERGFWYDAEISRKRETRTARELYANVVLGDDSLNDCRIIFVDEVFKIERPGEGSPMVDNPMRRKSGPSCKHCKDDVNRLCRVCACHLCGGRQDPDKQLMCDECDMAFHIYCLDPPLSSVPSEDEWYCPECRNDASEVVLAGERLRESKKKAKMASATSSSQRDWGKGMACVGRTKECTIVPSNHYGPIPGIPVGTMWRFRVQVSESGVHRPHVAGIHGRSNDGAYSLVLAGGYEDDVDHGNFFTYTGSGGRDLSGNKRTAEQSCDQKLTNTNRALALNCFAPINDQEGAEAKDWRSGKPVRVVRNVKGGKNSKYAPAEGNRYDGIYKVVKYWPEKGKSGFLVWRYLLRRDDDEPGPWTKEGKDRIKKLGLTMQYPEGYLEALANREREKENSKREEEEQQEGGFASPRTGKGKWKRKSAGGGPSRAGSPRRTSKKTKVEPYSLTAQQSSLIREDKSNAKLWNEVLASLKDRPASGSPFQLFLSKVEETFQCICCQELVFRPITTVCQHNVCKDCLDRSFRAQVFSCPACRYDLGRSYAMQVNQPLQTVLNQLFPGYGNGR
# PfG6PD inh = PfG6PD enzyme inhibitors, primary screen, biochemical, fluorescence intensity, uHTS | glucose-6-phosphate dehydrogenase-6-phosphogluconolactonase (Plasmodium falciparum 3D7) | PfGluPho enzyme, NADPH resazurin-diaphorase fluorescence | inhibition, % at 20 µM | hit rate 0.78% among 350,000;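 active means inhibition reaching at least a set limit at 20 µM in the primary screen, cut at about 59% in these data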;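 further: 0% = DMSO wells with substrate and 100% = DMSO wells lacking glucose-6-phosphate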
# MBD2 inh = inhibitors of MBD2 binding to methylated DNA, primary screen, biochemical, TR-FRET, DNA-binding domain, human | AID 686964, 2013 | MBD2 binding to methylated oligonucleotide | Methyl-CpG-binding domain protein 2 (Homo sapiens), Q9UBB5 | hit rate 0.31% among 370,000 | inhibition, % at 4.4 µM; in the data active means inhibition above about 13%
# Numbers without * were called inactive; nt = no result given.
SMILES,PfM18AAP inh,PRMT1 inh,UHRF1 MBD2 ctr,PfG6PD inh,MBD2 inh
CC(C)C[C@@H](CN)NC(=O)c1nc[nH]c1C(=O)N[C@@H](Cc1c[nH]c2ccccc12)C(=O)CNC[C@H](C)NC(=O)c1nc[nH]c1C(=O)N[C@@H](CC(=O)O)C(=O)O,nt,4.5,22.4*,11.0,7.3
C=C1C(=O)C=C2CN(C(=O)c3ccccc3)[C@@](Cc3ccc(F)cc3)(C(=O)OC)[C@@H]12,-8.1,nt,nt,71.6*,nt
CC(=O)SC(C[N+](=O)[O-])c1cn(C(C)=O)c2ccccc12 (stereo not drawn),14.2,20.5,-2.0,62.6*,-4.6
COc1ccc(C(=O)O)cc1S(=O)(=O)Nc1ccc(N2CCCCC2)cc1,nt,0.7,3.8,6.2,3.0
CCOc1cc(/C=N/NC(=O)c2cc(C3CC3)[nH]n2)ccc1O,1.8,-1.9,21.2*,23.3,5.6
CN(Cc1ccccc1)S(=O)(=O)c1nnc(NC(=O)c2ccccc2)s1,-7.2,-0.8,-1.4,43.6,-0.5
CCOC(=O)C1C(=O)C=C(c2cccs2)CC1c1ccccc1C (stereo not drawn),4.0,-3.1,-1.8,-17.0,-3.4
CCCC/C=C1/[C@H](c2ccccc2)N(C)C2=N[C@@H](c3ccccc3)CC(=O)N21,nt,3.2,3.1,nt,1.1
Cn1cnc(Sc2ncnc3nc[nH]c23)c1[N+](=O)[O-],2.6,8.8,-0.2,60.5*,-4.0
O=C(Nc1ccc(F)cc1F)Nc1csc2ccccc12,12.1,10.5,33.1*,33.7,0.3
Cc1ccc(S(=O)(=O)N(C)C)cc1NC(=O)CSc1nncs1,nt,-4.7,0.2,-4.1,-4.3
Cc1cc(Cl)cc(Cl)c1OCCCCN(C)C,2.1,1.6,21.5*,-13.2,3.9
Cc1ccccc1C(=O)N1CCC(C(=O)N2CCN(c3ncccn3)CC2)CC1,nt,-2.7,-1.8,-2.1,0.6
COc1ccc(C2/C(=C(/O)c3ccc(C)cc3)C(=O)C(=O)N2CC2CCCO2)cc1OC (stereo not drawn),-8.8,-1.5,21.8*,13.3,5.5
O=S(=O)(c1ccc(F)cc1)N1CCC(c2nc3ccccc3[nH]2)CC1,-2.2,-0.3,-0.6,-6.9,0.3
CN=c1scc(C)n1/N=C/c1cc(Br)c(O)c(OC)c1,28.0*,0.7,-2.0,-2.6,2.4
Cc1ccnc(NC(=S)N2CCC(Nc3cccc(C(F)(F)F)c3)CC2)c1,nt,10.4,1.8,nt,-2.7
Cc1cc(C)cc(NC(=S)Nc2cccc3ccccc23)c1,3.7,3.4,66.5*,31.6,-1.1
Cc1ccc(C(=O)OCC(=O)NCCNC(=O)COC(=O)c2ccc(C)s2)s1,nt,-1.9,30.3*,13.4,-0.6
COC(=O)C1CN(CC(C)C)CCS(=O)(=O)N1Cc1ccc(C(F)(F)F)cc1 (stereo not drawn),nt,2.2,-1.1,nt,1.6
CC[C@]12c3[nH]c4ccc(Cl)cc4c3CCN1C(=O)[C@@H](CC(=O)NCCC1=CCCCC1)C[C@@H]2C(=O)N1CCN(C(=O)C2CC2)CC1,nt,6.7,0.7,-7.8,3.0
C/C(=N\NC(=O)CN1CCCCC1)c1cccc([N+](=O)[O-])c1,nt,1.9,25.4*,-6.5,-0.3
O=C1C=C(Nc2ccc(O)cc2)C(=O)c2ccccc21,-7.3,1.3,-18.8,6.3,-19.9
CCOC(=O)N1CCC(N2C(=O)c3ccccc3C2Nc2ccc3c(C)cc(=O)oc3c2)CC1 (stereo not drawn),3.8,-3.5,33.3*,-2.4,0.9
NS(=O)(=O)c1cccc(NC(=O)COC(=O)CC2Sc3ccccc3NC2=O)c1 (stereo not drawn),nt,-2.5,3.2,24.7,-0.2
SMILES,PfM18AAP inh,PRMT1 inh,UHRF1 MBD2 ctr,PfG6PD inh,MBD2 inh
C[C@@H]1CN([C@@H](C)CO)C(=O)CCCn2cc(nn2)CO[C@H]1CN(C)C(=O)c1ccncc1,nt,0.6,-1.4,nt,2.9
Cc1ccc(C(=O)CNc2cccc([N+](=O)[O-])c2)cc1,2.9,0.3,-1.2,-20.1,-0.4
CCOc1ccc(-n2nnc3c(=O)n(C/C=C/c4ccccc4)cnc32)cc1,1.6,3.1,22.7*,1.4,-1.0
CC(CNC(=O)CC[C@H]1O[C@@H](n2cnc3c(NC(=O)c4ccccc4)ncnc32)[C@H](O)[C@@H]1O)c1ccccc1 (stereo partly drawn),nt,-4.8,27.0*,nt,-0.4
CC1=NN(c2ccccc2)C(=O)C1C=Nc1ccc(N(C)C)cc1 (stereo not drawn),31.1*,29.5*,31.9*,36.2,11.0
COC(=O)C1=C(C(=O)c2ccccc2)C(c2ccc(O)c(OC)c2)n2nnnc2N1 (stereo not drawn),18.2,-1.1,0.7,-6.9,-6.6
Cc1oc(-c2ccccc2)nc1CS(=O)CC(=O)NC1CCCC1 (stereo not drawn),0.0,6.1,-1.2,0.1,1.5
CCS(=O)(=O)N1CCN(c2ccc(S(=O)(=O)N3CCOCC3)cc2)CC1,-16.2,1.4,31.4*,-25.3,4.6
Cc1ccc(CNC(=O)O[C@H]2CC[C@@]34CCCN3C(=O)CCC[C@H]4C2)cc1,nt,-10.5,-0.5,nt,5.9
CCCCn1c2ccccc2c2nnc(SCC(=O)NC3=NN=C(c4ccccc4)CS3)nc21,17.4,44.7*,-3.0,nt,3.0
CCN(CC)C(=O)CC[C@H]1CC[C@]2(CCCN(S(C)(=O)=O)C2)O1,nt,1.2,-1.5,nt,-1.2
Cc1ccc(NC(=O)COc2ccc3oc4c(c3c2)CCCC4)nc1,-4.5,-1.5,25.5*,-12.1,6.1
CCc1ccc(NC(=O)C(=O)NCC(O)c2ccccc2)cc1 (stereo not drawn),6.3,-2.7,51.6*,1.4,-4.0
CC(C1CCN(Cc2nc(C3CC3)no2)CC1)N1CCOCC1 (stereo not drawn),-4.6,-3.4,0.6,-11.7,-1.0
O=C(Cc1cccs1)N(c1ccc(F)cc1)C1(C(=O)NC2CCCCC2)CCCC1,-0.8,0.2,26.9*,5.3,3.5
O=C(Nc1ccccc1C(F)(F)F)NC1(C(=O)N2CCOCC2)CCCCC1,nt,23.5*,34.2*,27.3,15.8*
COc1cc(O)c(C(CCN2CCN(c3ccccc3)CC2)c2ccc(N(C)C)cc2)c(OC)c1 (stereo not drawn),nt,3.2,22.1*,16.8,7.6
CC(C)(C)CC(C)(C)NCC(=O)Nc1c2c(nc3ccccc13)CCC2,5.7,0.5,27.3*,0.0,4.5
CCCCOC(=O)Nc1ccc(S(=O)(=O)Nc2onc(C)c2C)cc1,1.8,1.3,21.1*,0.6,-2.1
CN(Cc1ccccc1)C(=O)c1csc([C@@H]2O[C@H](CO)[C@@H](O)[C@H]2O)n1,nt,3.0,4.0,nt,0.4
O=C(COC(=O)c1ccc(S(=O)(=O)N2CCCCC2)cc1)NCc1ccccc1,nt,-0.9,2.7,-19.4,4.8
CCCCOCCCNC(=O)C[C@H]1C[C@@]2(C(=O)OC)C(=C[C@H](C3CCCC3)O[C@@H]2C)N(CCc2ccc(OC)c(OC)c2)C1=O,nt,1.4,-0.5,nt,-0.5
Nc1c(S(=O)(=O)c2ccccc2)c2nc3ccccc3nc2n1CCN1CCOCC1,4.3,3.3,3.4,-4.5,0.3
N#Cc1ccsc1NC(=O)c1ccc2ncsc2c1,nt,21.6*,-1.3,5.6,3.1
